# Screening results: PubChem BioAssay, National Center for Advancing Translational Sciences (NCATS)
# This excerpt belongs to a sample that is enriched for hits.
# TexasRed fluor – Total Fluorescence Counterscreen for Inhibitors of the Interaction of Thyroid Hormone Receptor and Steroid Receptor Coregulator 2; TRb/SRC2 Texas Red total fluorescence interference; Potency, µM (top dose mostly 106 µM); hit rate 0.29% among 280,000; AID 1479, 2009; active = well fitted curve in either direction with a large enough effect; inconclusive = small, poorly fitted or top-dose-only effect
#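 Flags fluorescent or light-absorbing compounds by total fluorescence, S + 2P, at 555 nm excitation and 632 nm emission. Mixture: 20 nM Texas Red SRC2 peptide, 0.6 uM human TRb LBD, 1 uM T3, 5% DMSO; compound exposure 5 h at ambient temperature.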
# TRb SRC2 PPI – qHTS for Inhibitors of the Interaction of Thyroid Hormone Receptor and Steroid Receptor Coregulator 2; AID 1469, 2008; Thyroid hormone receptor beta (Homo sapiens), P10828; Potency, µM (doses to about 106 µM), usual class: inhibitors; TRbeta-SRC2 peptide binding, fluorescence polarization; receptor liganded with 1 µM T3; hit rate 0.065% among 280,000; active = well fitted inhibition curve with a large enough effect; inconclusive = small, poorly fitted or top-dose-only effect, or effect the other way; also: nearly all actives have a fitted effect of over 50% in size
#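 TRb LBD 0.6 uM + Texas Red SRC2 peptide 20 nM, 1 uM T3, Tris buffer w/ 5% DMSO; compound pinned, 5 h RT; FP read ex 555/em 632; normalized to unbound and bound controls.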
# RGS12 GoLoco inh – qHTS Assay for Inhibitors of RGS12 GoLoco Motif Activity (Red Fluorophore) | Guanine nucleotide-binding protein G(i) subunit alpha-1 (Homo sapiens), P63096 | Gai1:RGS12 GoLoco peptide FP, rhodamine, 10 min | Potency, µM (titrated, usually from 61.6 µM), most hits filed as inhibitors | hit rate 0.44% among 230,000; active = well fitted inhibition curve with a large enough effect, not every such curve was filed as active; inactive = no such curve, though single readings can be large or run the other way; also: nearly all actives have a fitted effect of over 30% in size
# ERG Ets-DNA blk – qHTS for Small Molecule Inhibitors of the ERG Ets/DNA interaction; fluorescence polarization, His-ERG Ets domain / labelled DNA; hit rate 0.028% among 370,000; Potency, µM (doses to about 76.9 µM), actives largely listed as inhibitors; Transcriptional regulator ERG (Homo sapiens), P11308; active = well fitted inhibition curve with a large enough effect in the polarisation, with a control signal flat; inconclusive = small, poorly fitted or top-dose-only effect, or effect the other way, or a change in a side signal; inactive = no such curve, though single readings can be large or run the other way; the % refers to the polarisation;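 also: polarization taken with two DNA probes labelled with fluorescein and Texas red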
# Target sequence (P11308 whole entry, looked up, the tested form may be a part): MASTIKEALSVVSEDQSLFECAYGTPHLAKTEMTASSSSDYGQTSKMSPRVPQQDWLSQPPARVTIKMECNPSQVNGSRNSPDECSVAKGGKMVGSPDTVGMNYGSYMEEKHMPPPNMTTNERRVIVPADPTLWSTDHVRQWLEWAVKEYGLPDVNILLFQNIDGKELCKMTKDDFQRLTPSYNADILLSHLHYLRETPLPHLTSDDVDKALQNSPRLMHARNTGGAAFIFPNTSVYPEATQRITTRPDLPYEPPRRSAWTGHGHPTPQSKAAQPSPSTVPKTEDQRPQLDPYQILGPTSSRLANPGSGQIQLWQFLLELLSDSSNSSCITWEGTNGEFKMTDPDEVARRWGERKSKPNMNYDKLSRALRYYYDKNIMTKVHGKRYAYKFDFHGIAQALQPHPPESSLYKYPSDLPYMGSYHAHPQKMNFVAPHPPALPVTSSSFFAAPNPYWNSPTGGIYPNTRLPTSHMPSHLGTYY
#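 His-tagged ERG Ets domain (1 uM in the protein solution; 300mM KCl, 50mM Tris-HCl, 1mM EDTA, 1mM DTT, pH 7.5) received compound, then a probe mix of 5 nM fluorescein-DNA and 100nM Texas-615-DNA. Fluorescence polarization was read for both dyes.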
# Numbers stand for hits; 0 = inactive; ? = inconclusive; - = no result given; ! = not confirmed by another sample; [ ] = remark or other dose.
SMILES,TexasRed fluor,TRb SRC2 PPI,RGS12 GoLoco inh,ERG Ets-DNA blk
CCCn1cc(S(=O)(=O)c2ccc(C)c(C)c2)c(=O)c2cc(F)c(N3CCCCC3)cc21,282µM[quencher],0,-,0
COc1ccc(C2CC(=O)C3=C(C2)Nc2ccccc2N(C(=O)CCC(=O)O)C3c2ccc(F)cc2)cc1 (centres undefined),0,0,5.62µM,0
CCC(C=C[C@@H]1OC(=O)C=C[C@H]1C)=C[C@H](C)CC=CC(C)=C[C@@H](C)C(=O)[C@@H](C)[C@H](O)[C@@H](C)CC(C)=CC(=O)O,0[2.82 µM],0[2.82 µM],0[0.551 µM],-
O=C1C=CC2=C3c4cc(O)c(O)cc4CC3(O)COC2=C1O (centres undefined),?,0,2.51µM,0
O=C(O)CCC(=O)N1c2ccccc2NC2=C(C(=O)CC(c3ccc(F)cc3)C2)C1c1ccc([N+](=O)[O-])o1 (centres undefined),0,0,0,0
Cc1ccc(/C=C/C(=O)Nc2ccc(S(=O)(=O)Nc3onc(C)c3C)cc2)cc1,-,-,-,28.2µM
C=Cc1ccccc1Br,0,0,-,-
O=C(Nc1cc2c(cc1C(=O)c1ccccc1Cl)OCCO2)c1ccccc1,0.0891µM[quencher],?,-,0
CCC(=O)Nc1ccc2nc3c(=O)n(C)c(=O)n(C)c3nc2c1,0,0,-,0
CCC1=C(c2ccc(C)cc2)S(=O)(=O)N=C1N1CCC(C(=O)N2CCCCC2)CC1,0,0,-,0
C/C(=N\Nc1ccc([N+](=O)[O-])cc1)c1ccc(N)cc1,0.316µM[quencher],0,0,-
Cl[Si](Cl)(Cl)c1ccccc1,0,0,-,-
CCCn1c2ccccc2c2cnn(CC(=O)Nc3ccccc3OC)c(=O)c21,?,0,-,0
CCS(=O)(=O)N1CC(=O)N(c2ccc(Cl)cc2)C(C)(C(=O)NC2CCCCCC2)C1 (centres undefined),17.8µM[quencher],0,-,0
CC(COc1ccc(/C=C/c2ccccc2)cc1)[N+](C)(C)C (centres undefined),0,0,10µM,0
Cc1cc2nc3c(=O)[nH]c(=O)nc-3n(CC(O)C(O)C(O)CO)c2cc1C (centres undefined),0,0,14µM,-
O=S(=O)(O)c1ccc2c(N=Nc3cccc4ccccc34)c(O)c(S(=O)(=O)O)cc2c1,-,-,0[14.2 µM],-
CN(C)CCCNc1cc(O)c2c(c1O)C(=O)c1ccccc1C2=O,-,-,3.55µM,-
N[C@H](CSSC[C@@H](N)C(=O)O)C(=O)O,0,0,-,-
O=C(O)/C=C/C(=O)Nc1ccc(OC(F)(F)F)cc1,0,0,0,0
COc1ccc(CN[C@H](C)C(=O)O)cc1,-,-,0[14.2 µM],-
O=C1C=CC(=O)C2=C1C1c3ccccc3C2c2ccccc21,0,0,18µM,-
c1ccc2[nH]c(SN3CCOCC3)nc2c1,0,0,8.9µM,-
COc1ccccc1C(=O)Nc1c(C(=O)NC(C)(C)C)oc2ccccc12,0,0,-,0
CC(C)CC(=O)n1nc(-c2cccnc2)nc1NCc1ccc(F)cc1,0.0891µM[quencher],0,-,0
SMILES,TexasRed fluor,TRb SRC2 PPI,RGS12 GoLoco inh,ERG Ets-DNA blk
O=C(NCCc1ccccc1)C1CCN(C(=O)c2sccc2-n2cccc2)CC1,0,0,0,0
O=C(NCc1ccccc1)C1CCN(C(=O)c2cnn(-c3ccccc3)c2-n2cccc2)CC1,32µM[quencher],0,-,0
CN1C(=O)/C(=C/c2ccc(-c3ccccc3[N+](=O)[O-])o2)SC1=Nc1ccc(Cl)c(C(=O)O)c1,0,0,14.1µM,0
CN(C)/C=C1\SC(=S)N(c2ccc(F)cc2)C1=O,0,0,0,0
CC(C)C(=O)OCC(C)(C)C(O)C(C)C (centres undefined),0,0,-,-
CC1=NN(c2cccc(F)c2)C(=O)/C1=C/c1ccc(N(C)C)cc1,-,-,-,0
CCN(CC)c1ccc2nc3c(=O)n(C)c(=O)n(C)c3nc2c1,22.4µM[fluorescent],0,-,?
COc1ccccc1C(=O)Nc1c(C(=O)c2ccccc2)oc2ccccc12,0.0562µM[quencher],0,-,0
CCCS(=O)(=O)N1CC(=O)N(c2ccc(Cl)cc2)C(C)(C(=O)NC2CCCC2)C1 (centres undefined),0,0,-,0
CCCSc1nc2cc(C)c(C)cc2n1CC(O)CO (centres undefined),0,0,0,0
CCCCCc1ccc(N)cc1,0,0,-,-
Cc1ccc2nc(-c3ccc(N)cc3)sc2c1S(=O)(=O)O,0,0,0,-
CCCS(=O)(=O)N1CC(=O)N(c2ccc(Cl)cc2C)C(C)(C(=O)NC2CCCC2)C1 (centres undefined),28.2µM[quencher],0,-,0
Cc1cccc(S(=O)(=O)c2cn(C)c3cc(N4CCN(c5ccccc5)CC4)c(F)cc3c2=O)c1,56µM[quencher],?,-,0
CCCn1c2ccccc2c2cnn(CC(=O)Nc3cc(OC)c(OC)c(OC)c3)c(=O)c21,17.8µM[quencher],0,-,0
c1ccc2sc(SSc3nc4ccccc4s3)nc2c1,0,0,10µM,-
O=C(c1ccccc1)c1c2c(cc3sc4ccccc4[n+]13)-c1cccc3cccc-2c13,0,0,1.26µM,0
COc1ccc(NC(=O)C2CCN(C3=NS(=O)(=O)C(c4ccc(C)c(C)c4)=C3C)CC2)c(OC)c1,224µM[quencher],?,-,0
Cc1ccc(NC(=O)CSc2nc(C)c(Cc3ccccc3)c(=O)[nH]2)cc1C,39.8µM![quencher],?,0,0
COc1ccc(/C=C(/C(=O)c2ccc(Cl)cc2Cl)n2cncn2)cc1,0,0,0,0
CC(C)c1ccc(C(C)C)cc1,0,0,-,-
CCCCCCCC/C=C\CCCCCCCC(=O)OC[C@@H](O)[C@H]1OC[C@H](O)[C@H]1O,0,0,-,-
Cc1ccc(N=C2NC(=O)/C(=C/C=C/c3ccco3)S2)cc1,40µM[quencher],?,0,0
CC(=O)Nc1ccc(S(=O)(=O)NC2=NCN(C)CN2)cc1,0,0,0,0
Cc1ccccc1OCCSc1nc(C)c(Cc2ccccc2)c(=O)[nH]1,3.16µM[quencher],?,-,0
SMILES,TexasRed fluor,TRb SRC2 PPI,RGS12 GoLoco inh,ERG Ets-DNA blk
CCSc1ncc(Cl)c(C(=O)Nc2nc3ccc(Cl)cc3s2)n1,0,0,-,0
CCOC(=O)NN1C(=O)c2ccccc2NC1c1ccc(N(C)C)cc1 (centres undefined),112µM[quencher],0,0,0
Cc1nc(SCCOc2ccccc2)[nH]c(=O)c1Cc1ccccc1,0,0,0,0
CN(C)/C=C1\SC(=S)N(c2ccc(Br)cc2)C1=O,31.6µM[fluorescent],?,0,0
Cc1ccc(-c2csc(N3N=C(c4ccccc4)/C(=C\c4ccc(N(C)C)cc4)C3=O)n2)cc1,40µM[quencher],?,0,-
Cc1cccc(N=Nc2c(C)c(C#N)c(O)[nH]c2=O)c1,0,0,5µM,0
O=C(O)/C=C/C(=O)Nc1ccc(OC(F)(F)F)cc1Br,0,31.6µM,0,0
O=c1cc(-c2ccccc2)oc2cc(O)c(O)c(O)c12,45µM![quencher],?,0,0
COc1cc(-c2ccc(N=Nc3ccc4c(S(=O)(=O)O)cc(S(=O)(=O)O)c(N)c4c3O)c(OC)c2)ccc1N=Nc1ccc2c(S(=O)(=O)O)cc(S(=O)(=O)O)c(N)c2c1O,16µM[fluorescent],25µM,0,-
CCCCOCC(C)OCC(C)O (centres undefined),0,0,-,-
